PubChem BioAssay (EPA / NIEHS)
Active and inactive are the calls of the source. The calls were made as follows: active = hit-call score of the fitted dose curve at least 0.9, where 1 is the maximum; inactive = score below 0.9.

Test: CCTE_Shafer_MEA_acute_burst_percentage_mean: CCTE's Neural Acute Assay for Percentage of Spikes in a Burst, Shafer Lab (AID 2284017);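 as to AC50: curve fitted for loss of signal so potency reflects decreased burst percentage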
Method: CCTE_Shafer_MEA_acute assay is conducted using Axion Biosystems 48 well microelectrode array (MEA) plates and Maestro recording system. Each well of the MEA plate contains a grid of 16 microelectrodes embedded in the culture surface. Electrically active cells, such as neurons, can be cultured over the electrodes, and electrical activity in these cells can be recorded extracellularly. The spontaneous firing of neurons is captured from each electrode on a microsecond timescale providing both temporally and spatially precise data. […] The CCTE_Shafer_MEA_acute assay uses primary cultures of rat cortical neurons. As these cultures mature over time, neural networks develop functional activity and form cohesive networks in which electrical activity can be highly coordinated. Baseline 40-minute recordings are made on days post-plating 13 or 15, followed by a secondary 40-minute recording after chemical exposure.CCTE_Shafer_MEA_acute_burst_percentage_mean is a component of the CCTE_Shafer_MEA_acute assay. It measures the percentage of spikes (action potential firing) in a single-electrode burst (temporally-clustered groups of spikes) as the number of spikes in bursts divided by the total number of spikes during a recording in a microelectrode array (MEA) using Axion Biosystems Maestro 768 channel amplifier with the AxIS adaptive spike detector. The average of the burst percentages across electrodes is calculated to report a well-level value. The recordings before and after chemical treatment are used to calculate a percent change in the mean burst percentage in each well.Data from the assay component CCTE_Shafer_MEA_acute_burst_percentage_mean was analyzed into 1 assay endpoint. This assay endpoint, CCTE_Shafer_MEA_acute_burst_percentage_mean, was analyzed in the negative analysis fitting direction relative to DMSO as the negative control and baseline of activity. Using a type of functional reporter, gain or loss-of-signal activity can be used to understand electrical activity.
Spontaneous activity in the cortical cultures was recorded using an Axion Biosystems Maestro 768 channel amplifier and Axion Integrated Studios (AxIS) v1.8 (or later) software. The amplifier recorded from all channels simultaneously (gain = 1200 x; sampling rate = 12.5 kHz/channel): raw signals were filtered with a Butterworth band-pass filter (300-5000 Hz), which filters out slower local field potentials leaving only fast potentials, i.e., "spikes", arising from extracellular currents associated with action potentials (Pine 2006; Wheeler and Nam 2011). On-line spike detection of filtered signals was conducted with the AxIS adaptive spike detector, using a threshold of 8x the root mean squared (rms) noise on each channel. Any electrodes with rms noise levels greater than 5 uV were grounded (e.g., no data were recorded). Once grounded, an electrode was grounded for the duration of the experiment. All recordings were conducted at 37 C. Wells were deemed usable if on the day of the exposure >/= 10 electrodes were active (defined as >/= 5 spikes/min). On DIV 13 or 15, a minimum of three wells from one cortical culture preparation were treated with each compound (0.03-40 uM). Prior to recording baseline activity, each mwMEA plate was placed in the Maestro at 37 C and allowed to sit for 20 min while firing rates stabilized. Baseline activity (40 min) was recorded before the addition of each compound. An additional 40 min of spontaneous activity was recorded in the presence of each compound. Changes in network parameters relative to baseline were assessed following compound treatment.
With `C=CCOC(=O)CCC1CCCCC1` the outcome was “inactive”. In the case of `COc1cc(C=O)ccc1OC(=O)C(C)C`, the outcome is reported as “inactive”. In the case of `CC(C)(COC(=O)c1ccccc1)COC(=O)c1ccccc1`, the outcome is reported as “inactive”. For `C=C[Si](OCC)(OCC)OCC`, the outcome was “inactive”. For `CC[Si](OC(C)=O)(OC(C)=O)OC(C)=O`, the outcome was “inactive”. With `NCCNCCN` the outcome was “inactive”. For `Nc1cc([N+](=O)[O-])ccc1O`, the AC50 was 23.7 µM (active). With `CC(=O)[C@H]1CC[C@H]2[C@@H]3CC=C4C[C@@H](O)CC[C@]4(C)[C@H]3CC[C@]12C` the AC50 was 2.98 µM (active). For `CCC(=O)OCc1ccccc1`, the outcome was “inactive”. For `CCCCCCCCC=O`, the outcome was “inactive”. With `OC1OC[C@@H](O)[C@H](O)[C@H]1O` (stereo partly specified) the outcome was “inactive”. In the case of `Cc1cc(C2(c3cc(C)c(O)cc3C)OS(=O)(=O)c3ccccc32)c(C)cc1O`, the outcome is reported as “inactive”. With `C[C@H]1C[C@@H]2[C@H]([C@@H](O)C[C@@]3(C)[C@H]2CC[C@]3(O)C(=O)CO)[C@@]2(C)C=CC(=O)C=C12` the outcome was “inactive”. With `OC[C@H]1O[C@H](O[C@]2(CCl)O[C@H](CCl)[C@@H](O)[C@@H]2O)[C@H](O)[C@@H](O)[C@H]1Cl` the outcome was “inactive”. For `CN(C)C(=N)N=C(N)N`, the outcome was “inactive”. In the case of `CC(=O)OCCC(C)CC(C)(C)C` (stereo unspecified), the outcome is reported as “inactive”.
